{
  "source": "ChEMBL document CHEMBL3988442",
  "about": "“University of Dundee, Small-Polar-MMV Screening Library” (2021)",
  "note": "In all, about 69,000 compounds went through this assay and about 950 (1.4%) showed an effect of 50% or more. The entries come from a sample that favours strong results as a whole.",
  "data": [
    {"system": "Mycobacterium tuberculosis", "assay": "Cornell M. t heat shock assay; also: in the data most compounds retested in dose-response had high values", "format": "functional, organism-based", "design": "dose or concentration left out as unconfirmed", "units": {"Percent Effect": "%"}, "values": [
      {"molecule": "O=C(O)C(F)(F)F.O=C(c1cscn1)N1CC[C@]2(C[C@@H](OCCN3CCCC3)CO2)C1", "Percent Effect": 0.0126},
      {"molecule": "Cc1ncsc1CN1C[C@@H]2COC[C@]2(CNC(=O)c2ccccc2)C1.O=C(O)C(F)(F)F", "Percent Effect": -24.18},
      {"molecule": "O=C(c1ccc2[nH]ccc2c1)N1CCn2cnc(COCC3CC3)c2C1", "Percent Effect": 54.29},
      {"molecule": "O=C(O)C(F)(F)F.O=C(O)C(F)(F)F.O=C1[C@H]2CN(Cc3ccccc3)C[C@H]2CN1CCN1CCCC1", "Percent Effect": 1.586},
      {"molecule": "Cn1c(CNc2c(F)cccc2-n2cccn2)cc(=O)n(C)c1=O", "Percent Effect": 6.656},
      {"molecule": "CN1CC2(CCN(CC3CC3)CC2)COc2ccccc2S1(=O)=O.O=C(O)C(F)(F)F", "Percent Effect": -26.67},
      {"molecule": "COC(=O)c1cccc(S(=O)(=O)Nc2ncc(C)s2)c1", "Percent Effect": 1.16},
      {"molecule": "O[C@@H]1CN(c2nc3ccccc3o2)CC[C@H]1c1ccc2c(c1)OCO2", "Percent Effect": -10.34},
      {"molecule": "c1cnnc(N2CCCC2CNCc2nc3ccccc3o2)c1", "note": "(centres undefined)", "Percent Effect": 103.1},
      {"molecule": "Cc1nc(CO[C@@H]2CN(Cc3nccs3)[C@@H]3COC[C@@H]32)cs1.O=C(O)C(F)(F)F", "Percent Effect": -44.36},
      {"molecule": "Cc1nc(CN2CCC3(C2)CN(Cc2ccco2)C3)cs1", "Percent Effect": 18.48},
      {"molecule": "Fc1ccc2[nH]c(C3CCCN3CCc3ccccn3)nc2c1", "note": "(centres undefined)", "Percent Effect": 61.35},
      {"molecule": "CCCc1cc(=O)[nH]c(-n2nc(-c3cccs3)cc2N)n1", "Percent Effect": 106.1},
      {"molecule": "Fc1ccccc1CN(CCCn1ccnc1)CC1CCOC1.O=C(O)CC(O)(CC(=O)O)C(=O)O", "note": "(centres undefined)", "Percent Effect": -23.62},
      {"molecule": "Cc1noc(C)c1C(=O)N[C@@H]1CCC[C@@H](Oc2ccccc2)[C@@H]1O", "Percent Effect": 10.41},
      {"molecule": "O=C(O)C(F)(F)F.O=C(c1ccsc1)N1C[C@H]2CCC[C@@]2(COCc2cccnc2)C1", "Percent Effect": -16.41},
      {"molecule": "COc1cc(CN2CC(=O)N(c3ccc(C)cc3)CC2C)cc(OC)c1", "note": "(centres undefined)", "Percent Effect": 23.62},
      {"molecule": "CCOCC1CN(C(=O)N(C)C)Cc2nnn(CC3CC3)c21", "note": "(centres undefined)", "Percent Effect": 1.23},
      {"molecule": "N#Cc1cccc(OC23CCCN(CC2)C3)c1", "note": "(centres undefined)", "Percent Effect": -19.96},
      {"molecule": "O=C(O)C(F)(F)F.c1cnc(N2CCO[C@H]3[C@H](OCC4CCOCC4)CC[C@@H]32)nc1", "Percent Effect": 52.27},
      {"molecule": "CCN(CC)c1ccc(NC(=O)NCC2CCOC2)cn1", "note": "(centres undefined)", "Percent Effect": 3.627},
      {"molecule": "Fc1cc(F)cc(CN2CCC(c3cc4ncccc4cn3)CC2)c1", "Percent Effect": 17.06},
      {"molecule": "Nc1cc(N2CCCC(COc3ccc(F)cc3)C2)ncn1", "note": "(centres undefined)", "Percent Effect": -15.24},
      {"molecule": "O=C(O)C(F)(F)F.O=C1C[C@H]2[C@@H](CCN2C(=O)c2ccc[nH]2)N1CCN1CCCC1", "Percent Effect": -37.83}
    ]}
  ]
}
